# Experimental data as given in the OligoGym collection.
# Legend:
# Assay in all cases: pooled miR-30 sensor sort-seq; sequence = guide strand
# Settings in all cases: shRNA
# ABHD8 = molecular target: ABHD8
# ACTL6A = molecular target: ACTL6A
# ACYP1 = molecular target: ACYP1
# ACTR3B = molecular target: ACTR3B
# ADAD1 = molecular target: ADAD1
# ADAM19 = molecular target: ADAM19
# ADD2 = molecular target: ADD2
# ADORA2B = molecular target: ADORA2B
# ADIPOR1 = molecular target: ADIPOR1
# ADRB1 = molecular target: ADRB1
# AHCY = molecular target: AHCY
# AKR1C4 = molecular target: AKR1C4
# AMPH = molecular target: AMPH
# AMY2A = molecular target: AMY2A
# ANAPC5 = molecular target: ANAPC5
# AMOTL1 = molecular target: AMOTL1
# Further: reference of the scale not given here.
sequence,measurement,setting,value
TTGAAGATTGAGCAGAAGCTGG,sensor-assay potency score (higher = more potent),ABHD8,-0.887
TAGCGCTTGAAGATTGCTCGCA,sensor-assay potency score (higher = more potent),ABHD8,0.247
TAACCTGAGGCAACTTCTCTTT,sensor-assay potency score (higher = more potent),ACTL6A,-0.605
TAATTGTGCCAAGACCTCGTAA,sensor-assay potency score (higher = more potent),ACTL6A,-0.587
TAGTGTTCAAACATTAACTCTG,sensor-assay potency score (higher = more potent),ACTL6A,0.293
TTCATAATCCACTGATATCAGG,sensor-assay potency score (higher = more potent),ACYP1,-1.09
ATAGCTTGGAAACTATCCCAGT,sensor-assay potency score (higher = more potent),ACTL6A,-0.733
TCTATAACAAACTTCTTCTGGT,sensor-assay potency score (higher = more potent),ACTR3B,0.599
TTACTTCATCAACAACATCTGA,sensor-assay potency score (higher = more potent),ACTR3B,-0.87
TTGAGCTTGGTCAACTACCTTT,sensor-assay potency score (higher = more potent),ACTR3B,-0.378
TTAGTATCTATGTAGTAGGTGG,sensor-assay potency score (higher = more potent),ACTL6A,0.198
TTGCTCTAGTATTCCACGGTGC,sensor-assay potency score (higher = more potent),ACTL6A,-0.281
TATAACAAACTTCTTCTGGTTG,sensor-assay potency score (higher = more potent),ACTR3B,-0.5
TTGATCGCATTGATACCCGTGT,sensor-assay potency score (higher = more potent),ACTR3B,-0.213
TCCTTCTTCATATTCTTGCTTG,sensor-assay potency score (higher = more potent),ACTL6A,-0.909
TGTCCTTGCACTGTGCCCCGGT,sensor-assay potency score (higher = more potent),ACYP1,0.12
TAGTATTCCACGGTGCCTCTGA,sensor-assay potency score (higher = more potent),ACTL6A,0.0107
AATAGCTTGGAAACTATCCCAG,sensor-assay potency score (higher = more potent),ACTL6A,-0.568
TTTAAAAACCACTTGCTCCATG,sensor-assay potency score (higher = more potent),ACTR3B,-0.231
TTGAATCTGACACTTGAAGTAC,sensor-assay potency score (higher = more potent),ACTL6A,-0.0659
TTGAAGGACATAGCCATCGTGG,sensor-assay potency score (higher = more potent),ACTL6A,-0.822
AAAAATTTCATAATCCACTGAT,sensor-assay potency score (higher = more potent),ACYP1,0.598
TTCTGCAAGATACTCTCTGTTT,sensor-assay potency score (higher = more potent),ACTR3B,-0.433
TTTGCAATCAATTTCAACCGCA,sensor-assay potency score (higher = more potent),ACTL6A,0.585
TTACACATATAATTGTGCCAAG,sensor-assay potency score (higher = more potent),ACTL6A,-1.42
TTGCTTGGAAATCCACATCTGT,sensor-assay potency score (higher = more potent),ACTL6A,-0.451
TACTGTTTGATCCACTTCCGGG,sensor-assay potency score (higher = more potent),ACTR3B,-0.539
TTGTGGTGACAACATGACTGAC,sensor-assay potency score (higher = more potent),ACTL6A,-0.897
TAGTAATAAAGTCTCCAGCAAG,sensor-assay potency score (higher = more potent),ACTL6A,-1.21
TTACATAACCTTCTGCCACTGG,sensor-assay potency score (higher = more potent),ACTR3B,0.166
TCATTGTTGAAGTTTGCTTTGT,sensor-assay potency score (higher = more potent),ACYP1,-0.429
TTTATCGCCATCTATTTCCATT,sensor-assay potency score (higher = more potent),ACTL6A,-1.13
TACACTGCCATAGAGACCTGGT,sensor-assay potency score (higher = more potent),ACTL6A,-0.00757
TTGTGTTTCCTGATAACCCCTT,sensor-assay potency score (higher = more potent),ACTL6A,0.282
TTTTCTGAGACAGCTCTCTATT,sensor-assay potency score (higher = more potent),ACTL6A,-0.807
TTACACTGCCATAGAGACCTGG,sensor-assay potency score (higher = more potent),ACTL6A,-0.411
TTCATCAACAACATCTGAGATG,sensor-assay potency score (higher = more potent),ACTR3B,-0.638
TACTTCATCAACAACATCTGAG,sensor-assay potency score (higher = more potent),ACTR3B,0.487
TCGATGTGTGATTTAGGACTTC,sensor-assay potency score (higher = more potent),ACYP1,-0.511
TTGACATGCATTTTGTAGGTAT,sensor-assay potency score (higher = more potent),ACTL6A,0.179
TACGACATTCTTATACAGCGGG,sensor-assay potency score (higher = more potent),ACTR3B,-0.141
TAGGACTTCCTCTTGTTTCAAG,sensor-assay potency score (higher = more potent),ACYP1,-0.653
TGACTGACTCCTAACATTGTGT,sensor-assay potency score (higher = more potent),ACTL6A,-0.541
TTTGCTCTAGTATTCCACGGTG,sensor-assay potency score (higher = more potent),ACTL6A,-0.0557
TAAACTAATATGAGGTCTGTTG,sensor-assay potency score (higher = more potent),ADAD1,-1.14
TTTCCGTGAACAATCTCCCAAA,sensor-assay potency score (higher = more potent),ADAM19,-0.808
TTTTCCGTGAACAATCTCCCAA,sensor-assay potency score (higher = more potent),ADAM19,-0.446
TTAGAGGTATCAACATCCGTGT,sensor-assay potency score (higher = more potent),ADD2,-0.242
TTTTCCACCATAAACAAGGCAG,sensor-assay potency score (higher = more potent),ADORA2B,-0.459
TTTTGTGAAAAGTGTAGCGGAA,sensor-assay potency score (higher = more potent),ADORA2B,0.0237
TTAAATGTAGAGATAGCTCCAT,sensor-assay potency score (higher = more potent),ADD2,0.598
TAGCGGAAGTCTCGGTTCCGGT,sensor-assay potency score (higher = more potent),ADORA2B,-1.62
TAGACGGTGTGAAAGAGCCAGG,sensor-assay potency score (higher = more potent),ADIPOR1,-1
TTGACAACTGAATTGGCATGTG,sensor-assay potency score (higher = more potent),ADORA2B,-0.143
TCTCTGAATGACAATAGACGGT,sensor-assay potency score (higher = more potent),ADIPOR1,-0.907
ATGAAGTACATATTTGGTCTGA,sensor-assay potency score (higher = more potent),ADIPOR1,-0.176
TAGAGGTATCAACATCCGTGTC,sensor-assay potency score (higher = more potent),ADD2,-1.2
TTCCTCTCCACCTCTTTCTTGT,sensor-assay potency score (higher = more potent),ADD2,-0.367
TTTCTGTCTTCTTAGTACCTTC,sensor-assay potency score (higher = more potent),ADD2,-0.453
TTCTAGTTTCTTCCTCTCCACC,sensor-assay potency score (higher = more potent),ADD2,-1.02
TTTCTCTCCATCAAGTTCTAGT,sensor-assay potency score (higher = more potent),ADD2,-0.228
TAGAAGTCAGTGCAGAAGCCCA,sensor-assay potency score (higher = more potent),ADORA2B,-0.856
TTGTCTCTGCCTCCTTCGCTGG,sensor-assay potency score (higher = more potent),ADD2,-1.43
TATAGCTCTTCCATCCATCATT,sensor-assay potency score (higher = more potent),ADD2,-1.04
TTAAAAACAAAAGAGTCTGTTA,sensor-assay potency score (higher = more potent),ADORA2B,-0.121
TAGAAGGAATAATAGAGCCAGG,sensor-assay potency score (higher = more potent),ADIPOR1,-1.35
TAATTAGAAGAGCAATCCCTGA,sensor-assay potency score (higher = more potent),ADIPOR1,-1.23
TTGACCTCTGATTTAGTCTGAG,sensor-assay potency score (higher = more potent),ADD2,0.252
TTGCTCTTCTTCAGCTTTGGGT,sensor-assay potency score (higher = more potent),ADIPOR1,-0.543
TAGTCGTTGTCCTTTAGCCAGT,sensor-assay potency score (higher = more potent),ADIPOR1,-0.984
TGAATGACAATAGACGGTGTGA,sensor-assay potency score (higher = more potent),ADIPOR1,0.0155
TTAATGTAGATCACCAGCATTA,sensor-assay potency score (higher = more potent),ADORA2B,-1.17
TCGGTAGACACTGCTGATCTTG,sensor-assay potency score (higher = more potent),ADD2,-0.972
TTTAGTTTTGAAGTGCCTGAGA,sensor-assay potency score (higher = more potent),ADD2,-0.472
TTGGCTAGTCACTTTGAGCAGC,sensor-assay potency score (higher = more potent),ADD2,-0.569
TTTGGTATCCTCGTCTCCCTTG,sensor-assay potency score (higher = more potent),ADD2,-0.18
TATACCATGTAGCTCATGGGGA,sensor-assay potency score (higher = more potent),ADORA2B,-0.182
TTGCTTGTTTCTGTCTTCTTAG,sensor-assay potency score (higher = more potent),ADD2,-0.81
TTTCACAATGAAAACCAGCCGT,sensor-assay potency score (higher = more potent),ADORA2B,-0.477
AAGTGTAGCGGAAGTCTCGGTT,sensor-assay potency score (higher = more potent),ADORA2B,-0.00274
TGACTTCACATCTTGTCGGTTT,sensor-assay potency score (higher = more potent),ADD2,-0.214
AAACTCTTCCATCTTCTCCATG,sensor-assay potency score (higher = more potent),ADIPOR1,-1.3
TATATTTGTCAATCCTTGGAGC,sensor-assay potency score (higher = more potent),ADORA2B,-0.159
TAGCAGATAGTCGTTGTCCTTT,sensor-assay potency score (higher = more potent),ADIPOR1,-0.519
ATAATTAGAAGAGCAATCCCTG,sensor-assay potency score (higher = more potent),ADIPOR1,-1.25
TTATTTTTAAAAGCACTTGGGA,sensor-assay potency score (higher = more potent),ADIPOR1,-0.469
TCTGTTGTTTTGATCCTCCTTA,sensor-assay potency score (higher = more potent),ADD2,0.276
TGTCCACTGCTGAGACAGCGGC,sensor-assay potency score (higher = more potent),ADRB1,-1.28
ATGAGCAGCACGATGAGCGCCA,sensor-assay potency score (higher = more potent),ADRB1,-0.267
TTGTCAAACTTGCTCTTGGTGA,sensor-assay potency score (higher = more potent),AHCY,-0.625
TTACTCATCACGAAGCTGGGGT,sensor-assay potency score (higher = more potent),AHCY,0.777
TAGAACTTTCATATCCTCTGAT,sensor-assay potency score (higher = more potent),AKR1C4,0.539
TTACTTTAGAACAATCTGTGAA,sensor-assay potency score (higher = more potent),AMPH,-0.181
TAACATAAAATCCAACTCGTCT,sensor-assay potency score (higher = more potent),AMPH,-0.296
TTTCCTTATGAAACTTGGCTTC,sensor-assay potency score (higher = more potent),AMPH,-0.107
TGATTTGGACTTGCTGTCGGGC,sensor-assay potency score (higher = more potent),AMPH,-0.73
TCATAGTCCACTAGCTTCCTGC,sensor-assay potency score (higher = more potent),AMPH,-0.747
TTAAGTAAGACATCTTCTCTCC,sensor-assay potency score (higher = more potent),AMY2A,0.353
TCTGCATACACATAGATCCAGG,sensor-assay potency score (higher = more potent),AMPH,-1.05
TTATCCACAAAGACAAGCGCTC,sensor-assay potency score (higher = more potent),AMY2A,-0.172
TTTTGATCACATAACATCCATA,sensor-assay potency score (higher = more potent),ANAPC5,-1.19
TTGATTGCTGCTAAATATCCTC,sensor-assay potency score (higher = more potent),AMPH,-0.275
TTTTTTGCACACATGCTCCATT,sensor-assay potency score (higher = more potent),AMPH,-0.524
TAATTCATCACATCTTCTGCAG,sensor-assay potency score (higher = more potent),AMPH,-0.0381
TTCTGGAACAAAGTTGTCCTCA,sensor-assay potency score (higher = more potent),AMPH,-0.205
TAACAAAAGTGAACTCTTCAGG,sensor-assay potency score (higher = more potent),AMPH,-0.296
TTTTTGATGGAAGTCTTCCCAC,sensor-assay potency score (higher = more potent),AMPH,-0.336
TTCTTCGAACTGTTCGTCTTTT,sensor-assay potency score (higher = more potent),AMPH,-0.66
TTAACATAAAATCCAACTCGTC,sensor-assay potency score (higher = more potent),AMPH,-0.669
TTAAAGAAAATGACCAGTCATC,sensor-assay potency score (higher = more potent),AMY2A,-0.896
TAGAGATTCGACTCTCATCCTT,sensor-assay potency score (higher = more potent),AMPH,0.077
TTTGTCTTCATGCCCTTCGTAT,sensor-assay potency score (higher = more potent),AMOTL1,-0.754
TTTACTTTAGAACAATCTGTGA,sensor-assay potency score (higher = more potent),AMPH,-0.223
TCACATAACATCCATAACTGGG,sensor-assay potency score (higher = more potent),ANAPC5,-0.755
TTCTTGAGTGAGGTTTTCCGTG,sensor-assay potency score (higher = more potent),AMOTL1,-0.593
TAATCATAGCATCTTTCTCTAT,sensor-assay potency score (higher = more potent),AMOTL1,-1
TAGTCCACTAGCTTCCTGCTGC,sensor-assay potency score (higher = more potent),AMPH,0.262
TACATTGCGGAAAATAACCATG,sensor-assay potency score (higher = more potent),AMY2A,-1.22
TAAATGAACCACCAGAAGCCGG,sensor-assay potency score (higher = more potent),AMPH,-1.23
TTGCTGCTAAATATCCTCGGAG,sensor-assay potency score (higher = more potent),AMPH,-0.441
